# EBV gp42 inh: EBV gp42 inhibition; inhibition, % (tested at 21.74 µM); 220,000 compounds, 0.42% hits; Fluorescence polarization binding assay, mP read-out; Q1HVG2; in the data active = inhibition above about 50%
# Target sequence (Q1HVG2 whole entry, looked up): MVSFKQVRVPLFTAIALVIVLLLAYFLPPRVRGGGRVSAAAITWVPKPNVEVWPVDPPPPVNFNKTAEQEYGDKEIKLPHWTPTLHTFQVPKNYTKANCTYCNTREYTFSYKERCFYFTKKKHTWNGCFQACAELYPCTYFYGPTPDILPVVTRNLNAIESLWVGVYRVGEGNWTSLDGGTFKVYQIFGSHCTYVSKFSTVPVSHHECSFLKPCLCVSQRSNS
# eIF4H FP inh: inhibitors of RNA binding by human eIF4H; eIF4H fluorescence polarization binding assay; inhibition, % at 35 µM; 290,000 compounds, 0.94% hits; AID 2012;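 note: calls also rest on retests at 20 µM and on dose response follow-up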
# eIF4E-4G inh: eIF4E/eIF4G interaction inhibition in translation initiation | P63073+Q04637 | 220,000 compounds, 0.37% hits | TR-FRET eIF4E-eIF4GI(517-606) binding, 2 h | AID 782 | inhibition, % at 21.7 µM;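 active = inhibition above about 30%, limit read from the data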;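 note: 0% = full FRET control wells and 100% = background wells lacking eIF4GI fragment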
# PABP1 MLLE inh: blocks PAM2 peptide binding to the PABP1 MLLE domain. GST-MLLE / FITC-PAM2 fluorescence polarization. inhibition, % at 20 µM. 360,000 compounds, 0.36% hits. P11940; in the data active = inhibition above about 35%, passing the limit was not always enough;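 note: plate controls were DMSO wells with GST-MLLE for no effect and wells lacking GST-MLLE protein for full effect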
# PABP FP inh: PABP-poly(A) binding inhibition; P11940; PABP-poly(A) RNA binding, fluorescence polarization; calls only at 35 µM; 290,000 compounds, 1% hits; AID 2014;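 note: calls also rest on retests at 20 µM and on dose response follow-up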
# An asterisk follows results filed as active; i = inactive; ? = inconclusive; nt = no result given; + = active, no number; [ ] = dose if it differs, or a comment. Sampled rows, rich in hits. Any-hit rate of the full collection: about 1.7%. Unless noted, the rule behind the calls is not given here.
SMILES,EBV gp42 inh,eIF4H FP inh,eIF4E-4G inh,PABP1 MLLE inh,PABP FP inh
O=C(NC(=S)Nc1cccc(Cl)c1N1CCOCC1)c1cccs1,-7.3,-9.5,1.3,42.1*,i
Cc1ccc(S(=O)(=O)Nc2nc(-c3ccccc3)cs2)cc1,nt,-7.4,nt,9.0,i
O=C1C2C3C=CC(C4CC34)C2C(=O)N1/N=C/c1ccc(-c2ccc(F)cc2[N+](=O)[O-])o1 (configuration not stated),-9.3,126.5,11.6,18.2,i
Cc1c(O)ccc2cc(S(=O)(=O)c3ccccc3)c(=O)oc12,nt,10.0,nt,43.9*,i
CN(C)CCCN1C(=O)c2cccc3c(Br)ccc(c23)C1=O,77.3*,30.6,-4.5,56.9*,i
CC1(C)CC(=O)C2=C(C1)OC(N)=C([N+](=O)[O-])C2c1ccc(C#N)s1 (configuration not stated),12.3,14.2,3.5,-17.6,i
CCc1noc(C)c1C(=O)OC(C)C(=O)Nc1ccccc1OC (configuration not stated),nt,nt,nt,-11.8,nt
CCc1cccc2cc3c(N)c(C(=O)Nc4ccc(S(=O)(=O)N5CCCC5)cc4)sc3nc12,81.0*,5.3,-2.8,8.0,i
CCOC(=O)c1sc2nc(CSc3ccccc3Cl)[nH]c(=O)c2c1C,-32.2,-1.6,-0.2,-18.2,i
COc1ccc(CNC(=O)CN2C(=O)c3ccc([N+](=O)[O-])cc3C2=O)cc1,nt,-3.7,nt,10.3,i
O=C(CSCc1ccc(Br)cc1)Nc1ccccc1C(=O)N1CCOCC1,nt,-4.6,nt,-3.2,i
CC(=O)c1c(C)nc(-c2ccc(Cl)cc2)nc1N=CN(C)C,-15.3,13.6,59.7*,-7.9,i
O=C(NC(=S)Nc1cccc2cccnc12)c1cccs1,-11.9,3.6,-1.1,48.2*,i
CC(=O)Nc1ccc(NC2=Nc3ccccc3N3C2=Nc2c(c(C)nn2-c2ccccc2)C3c2ccccc2)cc1 (configuration not stated),70.8*,35.8,-29.6,5.5,i
COc1ccc(CNC(=O)CN(C(=O)CCC(=O)Nc2ccccn2)c2cccc(C)c2C)cc1,nt,-1.0,nt,-6.5,i
CCN(CC)S(=O)(=O)c1ccc(N2CCOCC2)c(NS(=O)(=O)c2ccc(Cl)s2)c1,nt,nt,nt,5.3,nt
CCOC(=O)C1=C(N)n2c(s/c(=C/c3ccco3)c2=O)=C(C(=O)OC)C1c1ccco1 (configuration not stated),-15.6,83.1*,1.5,2.8,+
O=C(O)C1Sc2[nH]c(=O)sc2C2c3cc(Cl)ccc3OC(=O)C12 (configuration not stated),-4.2,14.3,10.4,15.0,+
COc1ccc(C(=O)N/C(=C\c2ccco2)C(=O)NCc2cccnc2)cc1,8.9,60.7*,2.1,15.1,i
Cc1ccc2c(C)c(C(=O)N3CCN(c4ncccn4)CC3)oc2c1C,nt,-3.4,nt,11.2,i
CCOc1ccc(-n2cc(-c3ccccc3)c3c(=S)nc[nH]c32)cc1,nt,6.3,nt,38.6*,i
COc1ccc(NS(=O)(=O)c2ccc(NC(=S)NCC3CCCO3)cc2)cc1 (configuration not stated),nt,-6.6,nt,1.6,i
CC(C)NC(=S)N/N=C/c1ccc(C(C)(C)C)cc1,-12.0,4.4,-5.6,8.3,i
CCCCNC(=O)COC(=O)c1c2c(nc3ccccc13)CCC2,nt,67.6*,nt,-16.8,+
CN1CCN(CCCNC(=O)c2ccc(/C=C3\Sc4ccccc4N(Cc4ccc(F)cc4)C3=O)cc2)CC1,-10.3,3.6,35.0*,6.1,i
SMILES,EBV gp42 inh,eIF4H FP inh,eIF4E-4G inh,PABP1 MLLE inh,PABP FP inh
O=C1N/C(=C/c2cccn2-c2ccccc2)C(=O)N1Cc1ccccc1F,-19.5,-3.0,2.0,-9.2,i
CC(=O)NCCOc1cccc2cccnc12,4.0,-23.7,-3.0,-10.8,i
CC1(OC(=O)c2ccc(Cl)nc2)C(=O)C=C2C=C3CCCN3C=C2C1=O (configuration not stated),12.9,100.6*,9.3,-2.9,+
CCN1C(=O)c2cccc3c(N)ccc(c23)C1=O,nt,?,nt,i,?
O=C1c2[nH]c3ccccc3c2CC1N1C(=O)c2ccccc2C1=O (configuration not stated),nt,nt,nt,16.4,nt
O=C(CCNS(=O)(=O)c1cccs1)N1CCCCCC1,-7.8,-5.1,38.0*,-1.6,i
Oc1c(Br)cc(Br)cc1C=Nc1cccnc1,nt,32.5,nt,39.2*,i
N#CC1=C(N)n2c(s/c(=C\c3cccs3)c2=O)=C(C#N)C1c1cccs1 (configuration not stated),-45.4,59.8,1.2,-23.5,i
O=Cc1c(Cl)nc2ccccn12,-2.4,-0.1,-3.3,9.0,i
O=C(Cn1cccn1)N1CCCC(N2CCN(c3ccccc3F)CC2)C1 (configuration not stated),nt,-10.6,nt,4.7,i
Cc1no[n+]([O-])c1COc1ccc(/C=C2\NC(=S)NC2=O)cc1,-24.9,56.2*,0.6,nt,+
O=C(OCC(=O)C12CC3CC(CC(C3)C1)C2)c1cnccn1,nt,2.5,nt,-3.1,i
O=C(Nc1nnc(C2CCCCC2)s1)C1CC(=O)N(c2ccccc2)C1 (configuration not stated),nt,-3.3,nt,10.8,i
CCCCc1cn([C@@H](CCCCN)C(=O)N2CCNCC2)nn1,31.5,?,-1.4,48.7*,?
Cc1cc(C)c(S(=O)(=O)NCc2ccc3c(c2)cc(C)n3C)c(C)c1,-3.3,39.6,4.4,26.9,i
COc1ccccc1-c1nc(-c2ccc(Br)cc2)no1,-21.9,-0.3,0.0,1.5,i
O=c1[nH]ncc(N2CCCC2)c1Cl,-8.9,15.0,80.5*,15.4,i
CC1CN(C(=S)c2cccc([N+](=O)[O-])c2)CC(C)O1 (configuration not stated),-3.4,-0.7,4.0,38.9*,i
COCCN1C[C@@H](CO)O[C@@H](n2cnc3c(NC4CCCC4)ncnc32)C1,nt,nt,nt,-2.9,nt
CN1C(=O)[C@H]2[C@@H](c3ccc(C(F)(F)F)cc3)N[C@]3(CCCN(Cc4ccco4)C3=O)[C@H]2C1=O,nt,nt,nt,-13.7,nt
Cc1n[nH]c(=O)nc1NCc1ccco1,-3.3,-7.9,73.9*,8.8,i
CN(C)S(=O)(=O)c1ccc(C(=O)NCc2ccco2)cc1,-2.0,4.0,-3.1,11.0,i
COc1ccc(CN(C(C)=O)c2cc(C)c([N+](=O)[O-])cc2OC)cc1OC,nt,nt,nt,-4.5,nt
CC(C)(C)c1ccc(C(=O)CC(Sc2ccc(Cl)cc2)C(=O)O)cc1 (configuration not stated),-3.9,-11.8,-2.9,46.2*,i
O=C(O)c1ccc(-n2cccc2/C=C2/NC(=O)N(c3ccccc3)C2=O)cc1,-21.5,96.6*,26.1,-40.6,+
O=C(NCCc1ccncc1)c1ccccc1F,-0.9,1.6,60.6*,-1.8,i
Cc1ccc(NC(=S)Nc2ccccn2)cc1C,15.9,1.1,-3.4,40.5*,i
CCn1c(-c2ccco2)n[nH]c1=S,-39.6,-2.6,-2.1,12.0,i
CC1CCN(C(=O)c2ccc3c(Cl)c4c(nc3c2)CCCC4)CC1,8.8,-4.9,81.6*,-8.1,i
O=C(NC(=S)Nc1cccc2cnccc12)c1ccccc1,5.1,31.5,-1.9,27.0,i

# Screening data: PubChem BioAssay, several laboratories
